This is a sample that favours compounds with a hit; in the whole collection about 3.3% have one here.
Smad3 inh = Smad3 (human) transcription factor binding inhibition; TR-FRET Smad3/Dy647-FoxH1 peptide binding, europium anti-His; hit rate 0.29% among 88,000; inhibition, % at 25 µM; P84022;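 active = compounds that reduce the energy-transfer binding signal between the protein and its labelled peptide by more than half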
FAK blocker = blocks human focal adhesion kinase activity. Q05397. biochemical FAK kinase activity assay. inhibition, %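 (tested at 7 µM)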. hit rate 0.84% among 97,000. AID 727; in the data active = inhibition above about 19%
ERb SRC1 inh = blocks coactivator binding to human estrogen receptor beta; Q92731; TR-FRET ER-beta LBD / SRC1-Cy5 peptide binding; receptor agonist-loaded with 1 µM estradiol; inhibition, % at 25.6 µM; hit rate 1.3% among 86,000; AID 633;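 active = compounds whose percent inhibition of the receptor-coactivator binding signal exceeds about 50% in the single-dose screen, limit read from the data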
Target sequence (Q92731 whole entry, looked up, the tested form may be a part): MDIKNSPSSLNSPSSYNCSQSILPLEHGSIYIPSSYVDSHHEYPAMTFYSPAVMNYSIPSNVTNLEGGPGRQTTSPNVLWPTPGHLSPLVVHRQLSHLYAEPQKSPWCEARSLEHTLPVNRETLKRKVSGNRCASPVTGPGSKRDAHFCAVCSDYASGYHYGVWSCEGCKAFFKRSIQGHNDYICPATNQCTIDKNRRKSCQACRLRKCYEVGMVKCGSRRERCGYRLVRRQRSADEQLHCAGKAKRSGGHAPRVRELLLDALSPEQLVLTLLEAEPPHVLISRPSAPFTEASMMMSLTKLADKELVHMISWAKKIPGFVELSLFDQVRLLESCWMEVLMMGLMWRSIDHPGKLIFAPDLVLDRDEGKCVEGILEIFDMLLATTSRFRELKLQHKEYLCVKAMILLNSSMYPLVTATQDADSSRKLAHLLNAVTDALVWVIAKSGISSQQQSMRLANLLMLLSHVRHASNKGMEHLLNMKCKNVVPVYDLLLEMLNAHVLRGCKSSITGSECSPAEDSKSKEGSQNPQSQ
Calb biofilm kill = kills Candida albicans biofilms. hit rate 0.14% among 85,000. AID 834. C. albicans biofilm + clotrimazole, Alamar Blue. inhibition, % at 6 µM;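 active = inhibition above 20%; inactive = inhibition below 20%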;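 also: preformed 24 hr biofilms exposed to compound for 48 hr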
ERa SRC1 inh = blocks coactivator binding to human estrogen receptor alpha. P03372. TR-FRET ER-alpha LBD / SRC-1 peptide, estradiol-bound. inhibition, % at 25.6 µM. hit rate 1.7% among 86,000. AID 629; in the data active = inhibition above about 50%
ERa SRC1 pot = ER-alpha (human) coactivator binding potentiation; P03372; TR-FRET ERalpha-LBD/SRC-Cy5 coactivator binding, 2 h; 100 = basal binding, no effect; coactivator binding (% of control), % at 25.6 µM; hit rate 1.3% among 86,000; AID 639; in the data active = activity above about 200%;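 also: binding measured in presence of low estradiol as agonist stimulus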
Numbers stand for hits; - = inactive; . = no result given; [ ] = dose if it differs, or a comment.

SMILES	Smad3 inh	FAK blocker	ERb SRC1 inh	Calb biofilm kill	ERa SRC1 inh	ERa SRC1 pot
Cc1ccccc1NC(=O)Cn1cnc2c1c(=O)n(C)c(=O)n2C	-	-	62	-	-	-
O=C1CC(SC(=Nc2ccccc2)Nc2ccccc2)C(=O)N1c1cccc(Cl)c1 (centres undefined)	.	-	.	.	.	.
Cc1ccc(-c2nn3c(C)nnc3s2)cc1NC(=O)c1ccc(-c2ccc(Cl)cc2Cl)o1	-	.	-	-	67[fluorescence artefact?]	-
COC(=O)c1ccc(-n2nnnc2SCC(=O)Nc2ccccc2OC)cc1	-	-	-	-	58[fluorescence artefact?]	-
Cc1ccccc1N(CC(=O)NCC1CCCO1)C(=O)C1(C)CC(=O)N=C2C=CC=CN21 (centres undefined)	-	-	-	.	-	-
O=S(=O)(c1ccc(Br)cc1)N1CCN(S(=O)(=O)c2ccc(Br)cc2)CC1	-	.	.	.	.	.
Cc1[nH]c(=O)[nH]c(=O)c1NC(=O)c1cccs1	-	-	-	-	86.5[fluorescence artefact?]	-
CCc1ccc(CCC(=O)O)nc1	-	.	.	.	.	.
CCC(=O)Nc1ccc(-c2nn3c(C)nnc3s2)cc1	-	-	-	-	-	-
Cc1nc2ccccc2n2c(O)c(CC(=O)O)cc12	-	.	58[fluorescence artefact?]	-	-	-
CC[C@@]1([N+](=O)[O-])C[C@H]2C=C[C@@H]1C2	-	.	.	.	.	.
O=C(O)c1ccc2c(c1C(=O)O)C(=O)OC2(c1ccc(O)cc1)c1ccc(O)cc1	77.9	.	.	.	.	.
COC(=O)c1ccc(-c2ccco2)n1Cc1nc(-c2ccc(OC)c(OC)c2)oc1C	-	.	66.6[fluorescence artefact?]	-	70.1[fluorescence artefact?]	-
CC(=O)Nc1ccc(S(=O)(=O)NCc2ccc3c(c2)cc(C)n3C)cc1	-	-	-	-	-	-
CCOC(=O)CC1=C(C(=O)OCC)C(c2cccs2)C(C#N)=C(N)O1 (centres undefined)	-	-	-	-	93[fluorescence artefact?]	-
Cc1ccccc1NC(=O)c1cccc2nccnc12	-	-	-	-	-	-
Nc1nc2c(ncn2COC(CO)CO)c(=O)[nH]1	-	.	-	-	-	-
O=C(Nc1ccc(C2CCCCC2)cc1)C1CCN(c2ncccn2)CC1	-	.	-	-	55	234[fluorescence artefact?]
COc1cc2[nH]c(=O)n(CCC(=O)N3CCN(c4cc(Cl)ccc4C)CC3)c(=O)c2cc1OC	-	-	-	-	88[fluorescence artefact?]	-
N#CCCS(=O)(=O)c1nnnn1-c1ccccc1	-	-	58.1	-	60.9	-
COc1cc2cc(C(c3nnnn3C3CCCC3)N3CCc4ccccc43)c(=O)[nH]c2cc1OC (centres undefined)	-	-	-	-	50	216[fluorescence artefact?]
Cc1cccc(C(C)(C)C)c1OCCCCN1CCCC1	-	-	-	-	-	-
O=C(O)CCC(=O)N1CCc2cc(S(=O)(=O)N3CCC(Cc4ccccc4)CC3)ccc21	-	-	-	-	-	-
O=C(Nc1nncs1)C1c2ccccc2Oc2ccccc21	-	-	-	-	-	-
CCOc1cccc2cc(-c3cn4cc(C)ccc4n3)c(=O)oc12	-	-	50.0	-	81.1	-
SMILES	Smad3 inh	FAK blocker	ERb SRC1 inh	Calb biofilm kill	ERa SRC1 inh	ERa SRC1 pot
O=C(CSc1nnc(-c2ccccn2)n1Cc1ccco1)c1ccc(-c2ccccc2)cc1	-	.	-	-	-	227.7[fluorescence artefact?]
Cc1ccc(O)c(C(=O)c2cnc3c(c2)COc2ccc(C)cc2-3)c1	-	-	-	-	-	-
CSc1nnc(COc2ccc(C)cc2)n1N	-	37	-	-	-	-
CCc1cccc(OCCCCN(CC)CC)c1	-	-	-	-	-	-
NC(=O)c1ccccc1NC(=O)CS(=O)(=O)Cc1ccccc1	-	.	-	-	-	-
Clc1ccc2oc(-c3ccccc3)nc2c1	-	-	57[fluorescence artefact?]	-	-	-
Cn1ccnc1SCC(=O)Nc1cc(C(F)(F)F)ccc1N1CCOCC1	.	-	.	.	.	.
CCOc1ccc(CC2S/C(=N/c3ccccn3)NC2=O)cc1 (centres undefined)	-	-	-	-	-	331
Cc1ccc(SCc2cc(=O)[nH]c(/N=C(\N)Nc3ccc(C)c(C)c3)n2)cc1	.	-	.	.	.	.
N=C(N)c1ccc(N=Nc2c(O)ccc3c2[nH]c2ccccc23)cc1	102	.	.	.	.	.
CCOC(=O)CC1=C(C(=O)OCC)C(c2ccc(OC)c(OC)c2)C(C#N)=C(N)O1 (centres undefined)	-	-	-	-	-	-
CCN(CC)c1ccc(/C=C2\C(=O)N(c3ccc([N+](=O)[O-])cc3)N=C2N2CCOCC2)cc1	-	-	-	-	-	-
CCN(CC)CC(=O)Nc1c(C)cc(C)cc1C	.	.	.	-	.	.
O=C1CC(N2CCN(c3ccc(C(=O)c4ccc(F)cc4)cc3)CC2)C(=O)N1 (centres undefined)	-	-	-	-	-	221
COc1nc(-c2ccc(C)cc2)ccc1-c1noc(-c2ccco2)n1	-	-	-	-	-	237
Cn1c(NCc2cccs2)nc2ccccc21	-	-	-	-	-	-
CC(C)C(NC(=O)c1ccccc1NC(=O)c1ccco1)C(=O)O (centres undefined)	-	-	-	-	-	-
Cc1cc(N2CCN(C)CC2)nc2ccc(NC(=O)c3cccnc3Cl)cc12	-	-	-	61	-	-
CC(C)COC(=O)c1ccc2c(c1O)C(=O)c1ccccc1C2=O	-	-	-	-	-	-
Cc1ccccc1-n1nc2c(c1NC(=O)c1ccc(Br)o1)CSC2	-	-	-	-	-	207.2[fluorescence artefact?]
Cc1sc2ccccc2[n+]1CCC(=O)O	72	.	.	.	.	.
Cc1cc(C)cc(N(CC(=O)NC2CC3CCC2C3)S(C)(=O)=O)c1 (centres undefined)	-	-	-	-	-	-
C/C(=N\O)[C@@H]1C[C@H](CC(=O)O)C1(C)C	-	.	.	.	.	.
COc1ccc2c(c1)C(C1C(=O)CCCC1=O)c1ccccc1O2 (centres undefined)	.	-	.	.	.	.
O=C(CCN1C(=O)c2ccccc2C1=O)Nc1ccc(F)cc1	-	-	-	-	85.2[fluorescence artefact?]	-
SMILES	Smad3 inh	FAK blocker	ERb SRC1 inh	Calb biofilm kill	ERa SRC1 inh	ERa SRC1 pot
CN1CCN(S(=O)(=O)c2ccc(NC(=O)Cc3cccs3)cc2)CC1	-	-	-	-	-	-
COc1ccc(CN(CC(=O)NCC2CCCO2)C(=O)CNS(=O)(=O)c2ccc(C)cc2)cc1 (centres undefined)	-	-	-	-	-	-
CCc1ccc(C(=O)Cn2ncc(Cl)c(Cl)c2=O)cc1	-	-	52	-	-	-
CN(C)S(=O)(=O)c1ccc2c(c1)c(=O)c(C(=O)NCCCN1CCCCCC1)cn2C	-	-	-	-	62[fluorescence artefact?]	-
Cn1c(SCC(=O)Nc2cc(=O)n(C)c(=O)n2C)nnc1C12CC3CC(CC(C3)C1)C2	-	.	-	-	-	-
O=C(COC(=O)c1ccccc1NCc1ccco1)Nc1ccc2c(c1)OCO2	-	-	-	-	-	-
OCCN[C@@H]1c2cc(Cl)ccc2-c2c(Cl)cc(Cl)cc21	-	.	.	.	.	.
CC(C)C(O)P(=O)(OCc1ccccc1)c1ccc(N(C)C)cc1 (centres undefined)	-	-	-	-	51.6[fluorescence artefact?]	-
O=C(O)c1ccc2c(c1)OCCO2	-	-	-	-	77[fluorescence artefact?]	-
O=C(Nc1ccc2c(c1)CCC2)C1CCN(c2ncccn2)CC1	-	.	-	-	-	-
COc1ccc(-c2nnc3n2N=C(c2cccc(Br)c2)CS3)cc1OC	-	.	-	-	-	233.4
CN(C)c1ccc(NC(=O)CN2CCN(CC(=O)Nc3ccc(F)cc3)CC2)cc1	-	.	54[fluorescence artefact?]	-	-	-
Cc1cc(C)c(C#N)c(SC2CCCCC2=O)n1 (centres undefined)	-	-	-	-	-	-
Cn1ncc2c(Cl)ncnc21	-	.	.	.	.	.

Screens: PubChem BioAssay, several laboratories
